Results from PubChem BioAssay (NCATS).
Inconclusive results are not listed. Active and inactive are the calls of the source. Calls come from the whole dose curve; as a rule, active = well fitted curve in the direction sought with a large enough effect; inconclusive = small, poorly fitted or top-dose-only effect, or another doubt; inactive = no such curve, though single readings can be large; an effect the other way counts as inactive or inconclusive.

Columns and labels:
Es-2 = assay: Primary qHTS to identify gynecologic anti-cancer compounds using libraries of approved drugs and bioactive compounds (AID 1345084); conditions: Gynecologic cancer cell panel viability, ATPlite luminescence, 48 h; series mostly up to 57.5 µM; note: nearly all actives have a fitted effect of over 55% in size
Procedure, shortened: (§1)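 In this quantitative HTS, cell killing is estimated from loss of ATP-dependent luciferase light. Cells see five compound concentrations over a 48 h exposure.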

HeLa = assay: as above; conditions: Gynecologic cancer cell panel viability, ATPlite luminescence, 48 h; series mostly up to 57.5 µM
Procedure, shortened: as §1

Hek293T = assay: as above; conditions: Gynecologic cancer cell panel viability, ATPlite luminescence, 48 h, control line for the selectivity index; series mostly up to 57.5 µM
Procedure, shortened: as §1

OV90 = assay: as above; conditions: Gynecologic cancer cell panel viability, ATPlite luminescence, 48 h; series mostly up to 57.5 µM
Procedure, shortened: as §1

PA-1 = assay: as above; conditions: Gynecologic cancer cell panel viability, ATPlite luminescence, 48 h; series mostly up to 57.5 µM
Procedure, shortened: as §1

Tov-21-G = assay: as above; conditions: Gynecologic cancer cell panel viability, ATPlite luminescence, 48 h; series mostly up to 57.5 µM
Procedure, shortened: as §1

Tov112D = assay: as above; conditions: Gynecologic cancer cell panel viability, ATPlite luminescence, 48 h; series mostly up to 57.5 µM
Procedure, shortened: as §1

astro = assay: Drug repurposing screens with cells derived from glioblastoma tumor samples (AID 1345199); conditions: viability, ATP luminescence, 48 h; series mostly up to 45.9 µM; note: nearly all actives have a fitted effect of over 40% in size
Procedure, shortened: (§2)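 Primary testing used CD133+ neurospheres from four GBM patients, seven concentrations, 48 h exposure and ATP-based viability; confirmation added three slower-growing patient lines.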

MCC-26 = assay: qHTS assay to identify novel small-molecules to repurpose for Merkel cell carcinoma treatment (AID 1296009); conditions: MCC and control cell lines, CellTiter-Glo viability, 72 h; series mostly up to 46 µM; note: nearly all actives have a fitted effect of over 60% in size
Procedure, shortened: (§3)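 Luminescence from CellTiter-Glo, read 10 min after addition at room temperature, reported viability following a 72 hr, 37 degree celsius treatment with NPC or MIPE compounds in titration; values normalized to plate controls.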

UISO = assay: as above; conditions: MCC and control cell lines, CellTiter-Glo viability, 72 h; series mostly up to 46 µM
Procedure, shortened: as §3

C33A = assay: Primary qHTS to identify gynecologic anti-cancer compounds using libraries of approved drugs and bioactive compounds (AID 1345084); conditions: Gynecologic cancer cell panel viability, ATPlite luminescence, 48 h; series mostly up to 57.5 µM; note: nearly all actives have a fitted effect of over 55% in size
Procedure, shortened: as §1

CAOV3 = assay: as above; conditions: Gynecologic cancer cell panel viability, ATPlite luminescence, 48 h; series mostly up to 57.5 µM
Procedure, shortened: as §1

CASKI = assay: as above; conditions: Gynecologic cancer cell panel viability, ATPlite luminescence, 48 h; series mostly up to 57.5 µM
Procedure, shortened: as §1

JEG-3 = assay: as above; conditions: Gynecologic cancer cell panel viability, ATPlite luminescence, 48 h; series mostly up to 57.5 µM
Procedure, shortened: as §1

SKOV3 = assay: as above; conditions: Gynecologic cancer cell panel viability, ATPlite luminescence, 48 h; series mostly up to 57.5 µM
Procedure, shortened: as §1

WaGa = assay: qHTS assay to identify novel small-molecules to repurpose for Merkel cell carcinoma treatment (AID 1296009); conditions: MCC and control cell lines, CellTiter-Glo viability, 72 h; series mostly up to 46 µM; note: nearly all actives have a fitted effect of over 60% in size
Procedure, shortened: as §3

[1] = Drug repurposing screens with cells derived from glioblastoma tumor samples (AID 1345199); conditions: GBM patient neurospheres viability, ATP luminescence, 48 h; note: nearly all actives have a fitted effect of over 40% in size
Procedure, shortened: as §2

MKL-2 = assay: qHTS assay to identify novel small-molecules to repurpose for Merkel cell carcinoma treatment (AID 1296009); conditions: MCC and control cell lines, CellTiter-Glo viability, 72 h; series mostly up to 46 µM; note: nearly all actives have a fitted effect of over 60% in size
Procedure, shortened: as §3

[2] = at 46.1 µM (top of the series), tumour line C
[3] = at 45.9 µM (top of the series), tumour line B
[4] = at 45.9 µM (top of the series), tumour line D
[5] = at 46 µM (top of the series), tumour line A
% is set by controls: 0 for no effect and ±100 for the full control effect; potency is the fitted concentration of half-maximal effect.

COCC(=O)O[C@]1(CCN(C)CCCc2nc3ccccc3[nH]2)CCc2cc(F)ccc2[C@@H]1C(C)C
active: Potency (OV90) 22.4 µM | Potency (astro) 10 µM
inactive: Potency (Es-2) | Potency (HeLa) | Potency (Hek293T) | Potency (PA-1) | Potency (Tov-21-G) | Potency (Tov112D)

Cc1nc2sccn2c(=O)c1CCN1CCC(=C(c2ccc(F)cc2)c2ccc(F)cc2)CC1
active: Potency (astro) 20 µM
inactive: Potency (MCC-26) | Potency (UISO) | Potency (C33A) | Potency (CAOV3) | Potency (CASKI) | Potency (Es-2) | Potency (Hek293T) | Potency (JEG-3) | Potency (PA-1) | Potency (SKOV3) | Potency (Tov-21-G) | Potency (Tov112D)

O=C(CCCN1CCC(O)(c2cccc(C(F)(F)F)c2)CC1)c1ccc(F)cc1
inactive: Potency (MCC-26) | Potency (UISO) | Potency (WaGa) | Potency (C33A) | Potency (CAOV3) | Potency (CASKI) | Potency (Es-2) | Potency (HeLa) | Potency (Hek293T) | Potency (JEG-3) | Potency (PA-1) | Potency (SKOV3) | Potency (Tov-21-G) | Potency (Tov112D)

COc1ccc([C@@H]2Sc3ccccc3N(CCN(C)C)C(=O)[C@@H]2OC(C)=O)cc1
inactive: Potency (C33A) | Potency (CASKI) | Potency (Es-2) | Potency (HeLa) | Potency (Hek293T) | Potency (JEG-3) | Potency (OV90) | Potency (PA-1) | Potency (SKOV3) | Potency (Tov-21-G) | Potency (Tov112D) | activity, negative = cell killing [1, 2] -13.9%

CCCC(C(=O)OCCN(CC)CC)(c1ccccc1)c1ccccc1
active: Potency (UISO) 26.6 µM | Potency (OV90) 12.6 µM
inactive: Potency (MCC-26) | Potency (CASKI) | Potency (JEG-3)

CC(C)COCC(CN(Cc1ccccc1)c1ccccc1)N1CCCC1 (stereo not drawn)
inactive: Potency (CASKI) | Potency (Es-2) | Potency (Tov-21-G) | activity, negative = cell killing [1, 2] -7.32%
active: Potency (CAOV3) 25.1 µM | Potency (OV90) 25.1 µM | Potency ([1]; tumour line A) 11.2 µM | Potency ([1]; tumour line D) 11.2 µM

C[N+](C)(C)CCCCCCCCCC[N+](C)(C)C
inactive: Potency (C33A) | Potency (CASKI) | Potency (Es-2) | Potency (Hek293T) | Potency (JEG-3) | Potency (OV90) | Potency (PA-1) | Potency (SKOV3) | Potency (Tov-21-G) | Potency (Tov112D) | activity, negative = cell killing [1, 3] -8.43% | activity, negative = cell killing [1, 4] -24.4% | activity, negative = cell killing [1, 5] -24.5% | activity, negative = cell killing [1, 2] -2.46%

CN1CCN(C2=Nc3ccccc3Oc3ccc(Cl)cc32)CC1
inactive: Potency (MCC-26) | Potency (UISO) | Potency (WaGa) | Potency (C33A) | Potency (CAOV3) | Potency (CASKI) | Potency (Es-2) | Potency (Hek293T) | Potency (JEG-3) | Potency (PA-1) | Potency (SKOV3) | Potency (Tov-21-G) | Potency (Tov112D) | activity, negative = cell killing ([1]; at 20 µM (top of the series), tumour line C) -15.4% | activity, negative = cell killing ([1]; at 21.2 µM (top of the series), tumour line B) -17.3% | activity, negative = cell killing ([1]; at 21.2 µM (top of the series), tumour line D) -18.3% | Potency (astro)
active: Potency ([1]; tumour line A) 12.6 µM

CCCCCCCC/C=C\CCCCCCCC(=O)NCc1ccc(O)c(OC)c1
inactive: Potency (MCC-26) | Potency (CAOV3) | Potency (CASKI) | Potency (Es-2) | Potency (HeLa) | Potency (Hek293T) | Potency (JEG-3) | Potency (OV90) | Potency (SKOV3) | Potency (Tov112D) | Potency (astro)
active: Potency (C33A) 7.94 µM

Cc1cc(C)c(/C=C2\C(=O)Nc3ccccc32)[nH]1
active: Potency ([1]; tumour line A) 31.6 µM
inactive: Potency (MCC-26) | Potency (MKL-2) | Potency (WaGa) | Potency (C33A) | Potency (CAOV3) | Potency (CASKI) | Potency (Es-2) | Potency (Hek293T) | Potency (JEG-3) | Potency (OV90) | Potency (PA-1) | Potency (SKOV3) | Potency (Tov-21-G) | Potency (Tov112D) | activity, negative = cell killing [1, 3] -6.6%

CO[C@@]1(NC(=O)CSCC#N)C(=O)N2C(C(=O)O)=C(CSc3nnnn3C)CS[C@@H]21
inactive: Potency (MCC-26) | Potency (UISO) | Potency (C33A) | Potency (CAOV3) | Potency (CASKI) | Potency (Es-2) | Potency (HeLa) | Potency (Hek293T) | Potency (JEG-3) | Potency (OV90) | Potency (PA-1) | Potency (SKOV3) | Potency (Tov-21-G) | Potency (Tov112D) | activity, negative = cell killing [1, 3] -13.1% | activity, negative = cell killing [1, 4] -14.3% | activity, negative = cell killing [1, 5] -28.8% | Potency (astro)
